From PubChem BioAssay
CYP2C9 inhib: blocks human cytochrome P450 2C9; P11712; CYP2C9 Supersomes, luciferin-H conversion, luminescence; inhibition, % at 5 µM; actives 20% (n = 96,000);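 active = blocking of liver enzyme CYP2C9 beyond about 50% at 5 µM, limit read from the data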
CD11b adhes enh: enhancers of human CD11b/CD18 binding to fibrinogen. P05107+P11215. K562 CD11b/CD18 adhesion to fibrinogen, ATPlite luminescence. AID 1499. actives 0.07% (n = 93,000). activation, % at 10 µM;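 active = 10 µM primary screen giving 50% or more activity, confirmed by 40% or more on retest at that dose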
CYP2C9 activ: increases human cytochrome P450 2C9 activity; activation factor at 5 µM; AID 1024; recombinant CYP2C9, luciferin-H conversion, luminescence; active compounds read high; factor 1 = untreated enzyme, 0 = blocked; P11712; actives 1.4% (n = 96,000);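 active = activation factor of 2 or more for CYP2C9 at a 5 µM dose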
CD11b adhes inh: inhibitors of human CD11b/CD18 binding to fibrinogen. actives 0.54% (n = 93,000). P05107+P11215. inhibition, % at 10 µM. K562 CD11b/CD18 adhesion to fibrinogen, ATPlite luminescence; Mn2+ added to activate the integrin;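 active = primary inhibition of 50% or more at 10 µM, then 40% or more on retest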
CYP2C19 inh: human CYP2C19 inhibition; P33261; CYP2C19 Supersomes, luciferin-H EGE luminescence, 30 min; inhibition, % at 5 µM; actives 21% (n = 96,000);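 active = CYP2C19 inhibition above a set limit at 5 µM in the primary screen, cut at about 50% in these data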
Target sequence (P33261 whole entry, looked up): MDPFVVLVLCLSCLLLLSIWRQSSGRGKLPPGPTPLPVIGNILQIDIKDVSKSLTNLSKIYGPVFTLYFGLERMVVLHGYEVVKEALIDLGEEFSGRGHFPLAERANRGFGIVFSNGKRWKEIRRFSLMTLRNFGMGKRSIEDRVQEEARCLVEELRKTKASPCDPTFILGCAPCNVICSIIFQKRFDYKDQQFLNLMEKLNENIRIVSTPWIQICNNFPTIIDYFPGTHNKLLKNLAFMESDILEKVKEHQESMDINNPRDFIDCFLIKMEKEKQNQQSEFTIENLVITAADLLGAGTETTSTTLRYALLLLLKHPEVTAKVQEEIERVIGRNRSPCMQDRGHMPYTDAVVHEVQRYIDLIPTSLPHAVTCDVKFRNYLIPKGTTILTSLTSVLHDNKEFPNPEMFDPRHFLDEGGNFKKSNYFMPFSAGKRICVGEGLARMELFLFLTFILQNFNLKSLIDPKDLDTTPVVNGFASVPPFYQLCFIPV
CYP2C19 act: cytochrome P450 2C19 (human) activation; P33261; recombinant CYP2C19, luciferin-H EGE luminescence; active compounds read high; 0 = fully inhibited enzyme, 1 = untreated enzyme; activation factor at 5 µM; 96,000 tested, under 10 active;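 active = activation factor of at least 2 at 5 µM in the primary screen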
Of the large screens only hits and unclear results are named; the others gave an inactive call. Sampled rows, rich in hits. Any-hit rate of the full collection: about 28%.

COc1ccc(CN2CCN(C(=O)c3cccs3)CC2)c(OC)c1OC	none
COC(=O)c1cccc(OCC(O)Cn2ccnc2)c1 (centres undefined)	CYP2C9 inhib 88, CYP2C19 inh 100
O=C(Nc1ccncc1)c1cn(-c2ccccc2)nc1-c1cccs1	CYP2C9 inhib 93, CYP2C19 inh 94
CCn1c(SCc2nc3sc(C(=O)O)c(C)c3c(=O)[nH]2)nc2ccccc21	CYP2C9 inhib 55.4
CC1(C(=O)OCC(=O)c2c[nH]c3ccccc23)CC1(Cl)Cl (centres undefined)	CYP2C9 inhib 85, CYP2C19 inh 97
CCn1c(=S)[nH]c2ccccc21	none
CCOC(=O)C1CCN(C(=O)c2cccc(C(=O)N3CCC(C(=O)OCC)CC3)c2)CC1	none
CC(=O)N(Cc1ccccc1)c1ncc2c(n1)c(=O)c(C#N)c1ccccn12	none
O=C(N1CCOCC1)N1CCN(Cc2ccccc2)CC1	CYP2C19 inh 82
CC(C)CNC(=O)CN(C1CCCCC1)S(=O)(=O)c1ccccc1	CYP2C9 inhib 92.0, CYP2C19 inh 57.9
COC(=O)CSc1nc2c(c(-c3ccco3)c1C#N)CCCC2	none
CCOC(=O)/C(C(N)=NCCO)=C(/O)c1ccccc1	none
N/C(Cc1cccs1)=N\OC(=O)COc1ccc(Cl)cc1Cl	none
CC(C)C(=O)Nc1ccccc1C(=O)OCC(=O)c1ccc2c(c1)OCCO2	none (no result: CYP2C9 inhib, CYP2C9 activ, CYP2C19 inh, CYP2C19 act)
Cc1ccc(C)c(NC(=O)Cn2nnc(C(=O)NCc3cccs3)c2N)c1	none (no result: CD11b adhes enh, CD11b adhes inh)
Cn1c(=O)c2c(nc(NCCc3ccccc3)n2Cc2ccc(F)cc2)n(C)c1=O	none
CCCn1c(SCC(=O)NC(=O)Nc2ccc(C)cc2C)n[nH]c1=O	none
Cc1ccc(NC2=NC(c3ccccc3)n3c(nc(C)cc3=O)N2)c(C)c1 (centres undefined)	CYP2C19 inh 83 (no result: CD11b adhes enh, CD11b adhes inh)
O=C(Nc1ccc2c(c1)OCCO2)c1ccc(S(=O)(=O)N2CCCCC2)cc1	CYP2C9 inhib 70
O=[N+]([O-])c1ccc(N2CCN(S(=O)(=O)c3ccc(Cl)cc3)CC2)cc1NCc1cccnc1	CYP2C9 inhib 53
CCc1nnc(NC(=O)c2ccc(S(=O)(=O)N(CCOC)CCOC)cc2)o1	none
CCCCCn1c(CCC(=O)Oc2ccccc2OC)nc2c1c(=O)[nH]c(=O)n2CCCC	none
COc1ccc(CCN2C(=NC(=O)CC(C)C)SC3CS(=O)(=O)CC32)cc1 (centres undefined)	CYP2C9 inhib 56, CYP2C19 inh 82
COc1ccc(Cl)cc1NC(=O)Cn1c(=O)n2nc(C)nc2c2ccccc21	CYP2C19 inh 59
CCc1cc(/C(Cc2ccccn2)=N\O)c(O)cc1O	CYP2C9 inhib 62
Cc1cc2nnc(SCC(=O)NCc3cccs3)n2c2ccccc12	CYP2C9 activ 3.2
CSc1ccccc1NC(=O)COc1ccc(Cl)cc1Cl	none (no result: CYP2C9 inhib, CYP2C9 activ, CYP2C19 inh, CYP2C19 act)
O=C(CSc1nc(SCC(=O)NCc2ccccc2)n(-c2ccccc2)n1)NCc1ccccc1	CYP2C9 inhib 83, CYP2C19 inh 66
Cc1ccc(CSc2nnc(CS(=O)Cc3ccc(Cl)cc3Cl)n2C)cc1 (centres undefined)	CYP2C9 inhib 54
CCCN(C(=O)Cn1ncc2c(=O)oc3ccccc3c21)c1cccc(C)c1	CYP2C9 inhib 60
O=C1C2C(C(=O)N1c1ccncc1)C1C=CC2C12CC2 (centres undefined)	CYP2C9 inhib 75, CYP2C19 inh 92
Cc1ccc(S(=O)(=O)N/N=C/c2cn(C)nc2C)cc1	CYP2C9 inhib 64, CYP2C19 inh 51
CCOC(=O)c1oc2ccccc2c1CSc1nnc(-c2ccco2)o1	CYP2C9 inhib 68.6
CN1CCN(C(=O)CN(c2cccc(Cl)c2)S(=O)(=O)c2ccccc2)CC1	none
O=C(/C=C/c1ccc(OC2CSC2)cc1)c1ccccc1	CYP2C19 inh 61 (no result: CD11b adhes enh, CD11b adhes inh)
O=C(Nc1cccc(C(F)(F)F)c1)N(Cc1ccc(Cl)cc1)CC(O)C(F)(F)F (centres undefined)	none (no result: CD11b adhes enh, CD11b adhes inh)
